Test results reported in PubChem BioAssay (NCI).
Compounds without any hit were thinned out: in the full panel of roughly 83,000, 20% have a hit.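 A percent growth of 40 corresponds to 60% growth inhibition; 0 means no net growth; -100 means all cells died. Active threshold: below 10.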 Activity calls are given as the source filed them.

How the values were obtained:
Test in all cases: NCI-60 one-dose screen, 48 h (100 = growth as untreated, 0 = no growth, -100 = all killed)
Details in all cases: 10 µM unless noted
BT-549 breast = tested on: BT-549 breast
MDA-MB-435 melanoma = tested on: MDA-MB-435 melanoma
SW-620 colon = tested on: SW-620 colon
MCF7 breast = tested on: MCF7 breast
HCT-116 colon = tested on: HCT-116 colon
HCC-2998 colon = tested on: HCC-2998 colon
KM12 colon = tested on: KM12 colon
MDA-MB-468 breast = tested on: MDA-MB-468 breast

Measured: growth

CC1=C(C(=O)Nc2ccccc2)C(c2ccc3ccccc3c2)n2c(nc3ccccc32)N1 (stereo not given)
inactive: BT-549 breast 92.9% | MDA-MB-435 melanoma 53.9% | HCC-2998 colon 52.3% | KM12 colon 69.4% | MDA-MB-468 breast 17.9%
active: SW-620 colon 9.24% | MCF7 breast 9.9% | HCT-116 colon -36.4%

Cn1cc(-c2cc3nc(-c4cn(C)c5ncccc45)cc(N)n3n2)c2cc(F)ccc21
inactive: BT-549 breast 35.4% | MDA-MB-435 melanoma 83.1% | SW-620 colon 61% | MCF7 breast 68.2% | HCT-116 colon 10.2% | HCC-2998 colon 39.8% | KM12 colon 61.8%
active: MDA-MB-468 breast 7.65%

COc1ccc2[nH]c(O)c(N=NC(=O)c3ccc4nc(-c5ccc(Cl)cc5)[nH]c4c3)c2c1
inactive: BT-549 breast 34.5% | MDA-MB-435 melanoma 81.2% | SW-620 colon 82.6% | MCF7 breast 24.5% | HCT-116 colon 51.4% | HCC-2998 colon 64.6% | KM12 colon 78.6%

S=C(NCCc1ccccc1)Nc1ccc(OCc2nc3ccc(Cl)cc3[nH]2)cc1
active: MCF7 breast 7.94% | HCC-2998 colon 3.57%
inactive: BT-549 breast 45.9% | MDA-MB-435 melanoma 36.6% | SW-620 colon 37% | HCT-116 colon 18.9% | KM12 colon 18.6% | MDA-MB-468 breast 21.7%

O=C1NC(=NC23CC4CC(CC(C4)C2)C3)N/C1=C\c1ccc2ncccc2c1
inactive: BT-549 breast 16.2% | HCC-2998 colon 22.7% | KM12 colon 24.3% | MDA-MB-468 breast 19.4%
active: MDA-MB-435 melanoma -22.6% | SW-620 colon 1.21% | MCF7 breast -11.4% | HCT-116 colon 3.24%

CS(=O)(=O)Nc1cc(-c2ccc3ncnc(Nc4ccc(OCc5cccnc5)c(Cl)c4)c3c2)cnc1Cl
active: BT-549 breast -55.6% | MDA-MB-435 melanoma -9.37% | SW-620 colon 6.78% | MCF7 breast -8.39% | HCT-116 colon -71.6% | HCC-2998 colon -60.4% | MDA-MB-468 breast -81.3%
inactive: KM12 colon 10.8%

C=CC(=O)Nc1ccc(C(=O)/C=C/c2ccc(N(C)C)cc2)c(O)c1
inactive: MCF7 breast 10.7%
active: BT-549 breast -45.7% | MDA-MB-435 melanoma -3.66% | SW-620 colon 1.21% | HCT-116 colon -52.6% | HCC-2998 colon -53.2% | KM12 colon -64.4% | MDA-MB-468 breast -19.8%

CC(C)CN1C(=O)/C(=C\C(=O)c2cc3ccccc3oc2=O)c2ccccc21
inactive: BT-549 breast 111% | MDA-MB-435 melanoma 98.8% | SW-620 colon 41% | MCF7 breast 58.1% | HCT-116 colon 91.2% | HCC-2998 colon 118% | KM12 colon 103%

COc1ccc(NC(=O)Cn2c(/C=C/c3ccc([N+](=O)[O-])cc3)nc3ccccc3c2=O)cc1
inactive: BT-549 breast 106% | MDA-MB-435 melanoma 84.2% | SW-620 colon 70.5% | MCF7 breast 73.9% | HCT-116 colon 35.6% | HCC-2998 colon 67.5% | KM12 colon 82.7% | MDA-MB-468 breast 52%

CN(C)CCCNC(=S)Nc1ccc(/C=C/c2ccc(Cl)cc2)cc1
active: BT-549 breast -69.2% | MDA-MB-435 melanoma -90.6% | SW-620 colon -41.7% | MCF7 breast -46.2% | HCT-116 colon -11.1% | HCC-2998 colon -84.2% | KM12 colon -36.8% | MDA-MB-468 breast -88.7%

NCCCCn1c(SCCc2c[nH]c3ccccc23)nnc1-c1ccc2ccccc2n1
active: MDA-MB-435 melanoma -75% | SW-620 colon -73.1% | MCF7 breast -88.8% | HCT-116 colon -94.1% | HCC-2998 colon -90.2% | MDA-MB-468 breast -87.1%
inactive: BT-549 breast 54.5% | KM12 colon 13.1%

COc1ccc(NC2=C(I)C(=O)C(C)=C(C)C2=O)cc1
inactive: BT-549 breast 81.4% | SW-620 colon 62.1% | HCC-2998 colon 118% | KM12 colon 19.1%
active: MDA-MB-435 melanoma -72.4% | MCF7 breast -8.31% | HCT-116 colon -3.05% | MDA-MB-468 breast -42.3%

O=C(N/N=C/c1ccc(Cl)o1)c1[nH]c2ccc(Br)cc2c1-c1ccccc1
active: BT-549 breast -25.9% | MDA-MB-435 melanoma -47.9% | SW-620 colon -29.6% | MCF7 breast 1.67% | HCT-116 colon -56.1% | HCC-2998 colon -26% | KM12 colon 2.65% | MDA-MB-468 breast -9.32%

COc1ccc2c(c1)C(Sc1ccc(Br)cc1)c1c(nc(N)c(C#N)c1N)O2 (stereo not given)
inactive: BT-549 breast 56.1% | MDA-MB-435 melanoma 88% | SW-620 colon 80.1% | MCF7 breast 61.9% | HCT-116 colon 75.1% | HCC-2998 colon 111% | KM12 colon 74.7% | MDA-MB-468 breast 97.1%
